High-throughput results (PubChem BioAssay)
Rows were chosen to be rich in hits. Some 2.9% of all compounds tested hit in one or more screens of this group.
Glyco luc inh = increase of ERlucT glycosylation luciferase signal, primary screen, N-linked glycosylation inhibitor project, D54 ERlucT cells, luminescence, set 2; D54 ERlucT glycosylation luciferase reporter, 24 h; percent of 100 nM tunicamycin response; reporter increase, % at 12.5 µM; actives 0.23% (n = 360,000); AID 588692, 2011;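 active means mean luciferase reporter signal, scaled so untreated is 0 and the glycosylation-blocking control 100, at or above a set limit in every replicate; inconclusive means mean reaches the limit but not every replicate does; inactive means mean below the limit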;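 further: luciferase carries N-glycosylation sites so blocking glycosylation raises the light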
esBAF inh = Bmi1 luciferase reporter increase in mESCs, primary screen, esBAF inhibitor project, mouse ES cells, Bmi1 luciferase knock-in, single point | 24 h; 100% = twice the neutral-well signal | reporter increase, % at 12.5 µM | actives 2% (n = 350,000); in the data active means activation above about 40%; inconclusive means no clear call, values can overlap the other calls;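 further: a rise in the Bmi1 reporter signal indicates esBAF inhibition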
Vif imaging = HIV Vif self-association inhibitors, primary screen, imaging, HEK293T, single point; inhibition, % at 7.49 µM; actives 0.35% (n = 340,000); HEK293T cells, Vif self-association by quenched fluorescence, 24 h; AID 602346, 2012; in the data active means inhibition above about 50%, passing the limit was not always enough; inconclusive means no clear call, values can overlap the other calls; inactive means below about 31%
PvdQ acylase = P. aeruginosa PvdQ acylase inhibitors, primary screen, biochemical, fluorescence, plate reader and imaging, single point | PvdQ acylase [Pseudomonas aeruginosa LESB58] | purified PvdQ acylase | inhibition, % at 10 µM | actives 0.063% (n = 340,000) | AID 488965, 2010; in the data active means inhibition above about 30%, passing the limit was not always enough; inconclusive means no clear call, values can overlap the other calls
Wnt bcat act = Wnt/beta-catenin pathway activators, primary screen, cell-based, plate reader, single point | Wnt/beta-catenin reporter cell assay, activator | activation, % at 9.35 µM | actives 1.2% (n = 300,000); in the data active means activation above about 30%, passing the limit was not always enough; inconclusive means no clear call, values can overlap the other calls
MITF act = activators of MITF-driven TRPM1 promoter reporter, primary screen, cell-based, SK-MEL-5, luciferase, single point. SK-MEL-5 TRPM1-promoter luciferase, 24 h; % of positive control, neutral wells = 0. activation, % at 12.5 µM. actives 0.75% (n = 300,000);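 active means mean activation of at least 80% with every replicate also reaching 80%; inconclusive means mean reaches 80% but some replicate falls short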
Ring1 derepress = Ring1 mRNA increase in mouse ESCs, confirmation, esBAF inhibitor project, cell-based, mouse ESC, RT-qPCR, cherry-pick; shares compounds with esBAF inh; mouse ESC E14, Ring1 mRNA RT-qPCR fold change; fold change at 33 µM; 550 tested, under 10 active;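 active means Ring1 gene expression raised more than 2-fold over untreated cells in both replicates at either tested dose; inconclusive means only one replicate above 2-fold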;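 further: Ring1 transcript normalised to actin housekeeping signal by TaqMan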
Fgf4 repress = Fgf4 mRNA decrease in mouse ESCs, confirmation, esBAF inhibitor project, cell-based, mouse ESC, RT-qPCR, cherry-pick | shares compounds with esBAF inh | mouse ESC E14, Fgf4 mRNA qPCR fold change; active compounds read low | Fgf4 expression fold change at 33 µM | actives 4% (n = 550) | AID 743177, 2013;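 active means Fgf4 expression under 0.8 fold of control in both repeat measurements at one or both tested doses; inconclusive means under 0.8 fold in just a single repeat measurement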;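 further: Fgf4 transcript normalised to actin in duplex TaqMan qPCR; cells exposed to compound for 24 h before lysis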
Bmi1 derepress = esBAF inhibition via Bmi1 de-repression, confirmation, cell-based, RT-qPCR, mouse ESC, single point, cherry-pick | shares compounds with esBAF inh | mouse ESE14 ES cells, Bmi1 mRNA qPCR fold; active compounds read high | fold change at 33 µM | 550 tested, under 10 active | AID 743180, 2013;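 active means Bmi1 expression fold change above 6 at either tested concentration, seen in replicate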;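 further: higher fold means more Bmi1 de-repression and stronger esBAF inhibition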
A549 cytotox = A549 cell cytotoxicity, cytotoxicity control, plate reader, single point, cherry-pick | 550 tested, under 10 active | shares compounds with esBAF inh | cell viability change % (negative = cytotoxic), % at 25 µM, hits read low | AID 743188, 2013; call rule not given here
HepG2 cytotox SP = HepG2 cell cytotoxicity, cytotoxicity control, plate reader, single point, cherry-pick. shares compounds with esBAF inh. activity change, negative = inhibition, % at 25 µM. active compounds read low. actives 4% (n = 550); in the data active means activity change below about -50%
HEK293 tox SP = HEK293 cell cytotoxicity, cytotoxicity control, plate reader, single point, cherry-pick; activity change, negative = inhibition, % at 25 µM, hits read low; shares compounds with esBAF inh; AID 743190, 2013; actives 3% (n = 550); in the data active means activity change below about -38%, passing the limit was not always enough
Of the large screens only hits and unclear results are named; the others gave an inactive call (follow-up assays come after a bar, where shown).

O=C(NCC[C@@H]1CC[C@@H](NS(=O)(=O)Cc2ccccc2)[C@H](CO)O1)C1CCOCC1	none (no result: Glyco luc inh, Vif imaging, PvdQ acylase, Wnt bcat act, MITF act)
CCC1CCCCN1C(=O)c1ccc2nc(Cc3ccc(OC)cc3)oc2c1 (stereo not given)	esBAF inh 66.7, MITF act inconclusive | Ring1 derepress inactive | Fgf4 repress inactive | Bmi1 derepress inactive | A549 cytotox inactive | HepG2 cytotox SP inactive | HEK293 tox SP inactive
CC(=O)c1ccc(NC(=O)C2CC(=O)N(Cc3ccccc3)C2)cc1 (stereo not given)	esBAF inh 56 (no result: Wnt bcat act) | Ring1 derepress inactive | Fgf4 repress inactive | Bmi1 derepress inactive | A549 cytotox inactive | HepG2 cytotox SP inactive | HEK293 tox SP inactive
Cc1ccccc1-c1cn(-c2ccccc2)c(=S)[nH]1	none
Cc1ccc2c(COC(=O)C34CC5CC(CC(C5)C3)C4)cc(=O)oc2c1	esBAF inh 95.8, MITF act 102.9 (no result: Wnt bcat act) | Ring1 derepress inactive | Fgf4 repress inactive | Bmi1 derepress inactive | A549 cytotox inactive | HepG2 cytotox SP inactive | HEK293 tox SP inactive
NC(=O)c1ccc(CSc2nc3ccccc3s2)cc1	esBAF inh 54 | Ring1 derepress inactive | Fgf4 repress inactive | Bmi1 derepress inactive | A549 cytotox inactive | HepG2 cytotox SP inactive | HEK293 tox SP inactive
COCC(=O)N1[C@H](C(=O)NCc2ccccc2)[C@@H](CO)[C@@H]2Cn3c(cccc3=O)[C@@H]21	none (no result: Glyco luc inh, Vif imaging, PvdQ acylase, Wnt bcat act, MITF act)
O=C(N/N=C/c1ccc(Cl)cc1)Nc1ccccc1	esBAF inh 59, MITF act 95 | Ring1 derepress inactive | Fgf4 repress inactive | Bmi1 derepress inactive | A549 cytotox inactive | HepG2 cytotox SP inactive | HEK293 tox SP inactive
C[C@@H]1CN([C@@H](C)CO)C(=O)c2cc(C#CC3(O)CCCC3)cnc2O[C@H]1CN(C)C(=O)Nc1ccc2c(c1)OCO2	none (no result: Glyco luc inh, Vif imaging, PvdQ acylase, Wnt bcat act, MITF act)
COc1cc(OC)c2c(-c3cccc(/C=C/c4ccc(F)cc4)c3)cc(=O)oc2c1	esBAF inh 86, MITF act 96 | Ring1 derepress inactive | Fgf4 repress inactive | Bmi1 derepress inactive | A549 cytotox inactive | HepG2 cytotox SP inactive | HEK293 tox SP inactive
O=c1[nH]c2ccccc2nc1N1CCOCC1	none
O=C(c1ccncc1)N(c1ccc(N2CCOCC2)cc1)C(c1ccccc1)c1nc2ccccc2[nH]1 (stereo not given)	esBAF inh 47.8 (no result: Vif imaging, PvdQ acylase, MITF act) | Ring1 derepress inactive | Fgf4 repress inactive | Bmi1 derepress inactive | A549 cytotox inactive | HepG2 cytotox SP inactive | HEK293 tox SP inactive
CC(C)NC(=O)Nc1ccc2c(c1)C(=O)N([C@H](C)CO)C[C@H](C)[C@H](CN(C)CC1CCCCC1)O2	none (no result: Glyco luc inh, Vif imaging, PvdQ acylase, Wnt bcat act, MITF act)
CC(C)(C)C(=O)N1CCN(c2nc3ccccc3s2)CC1	esBAF inh 63.9, MITF act 122.4 | Ring1 derepress inactive | Fgf4 repress inactive | Bmi1 derepress inactive | A549 cytotox inactive | HepG2 cytotox SP inactive | HEK293 tox SP inactive
CCCNC(=O)C[C@@H]1CC[C@@H]2[C@H](COC[C@@H](O)CN2C(=O)c2ccc(F)cc2)O1	none (no result: Glyco luc inh, Vif imaging, PvdQ acylase, Wnt bcat act, MITF act)
CN(C)C(=O)c1cccc(-c2ccc([C@H]3[C@@H](CO)N4CCCCN(S(C)(=O)=O)C[C@H]34)cc2)c1	none (no result: Glyco luc inh, Vif imaging, PvdQ acylase, Wnt bcat act, MITF act)
C(=NOCc1ccccc1)c1cccnc1	esBAF inh 58 | Ring1 derepress inactive | Fgf4 repress inactive | Bmi1 derepress inactive | A549 cytotox inactive | HepG2 cytotox SP inactive | HEK293 tox SP inactive
C[C@H]1CN([C@@H](C)CO)C(=O)Cc2cc(NC(=O)Nc3ccc4c(c3)OCO4)ccc2O[C@H]1CN(C)S(=O)(=O)c1cn(C)cn1	none (no result: Glyco luc inh, Vif imaging, PvdQ acylase, Wnt bcat act, MITF act)
CCOC(=O)C1=C(C)N(C[C@@H]2CC[C@@H](Cc3ccc(-c4ccccc4)cc3)O2)C(=O)NC1c1ccc(-c2ccccc2)cc1 (stereo not given in full)	none (no result: Vif imaging)
CCCC#Cc1cnc2c(c1)C(=O)N([C@@H](C)CO)C[C@H](C)[C@@H](CN(C)C(=O)C1CCC1)O2	none (no result: Glyco luc inh, Vif imaging, PvdQ acylase, Wnt bcat act, MITF act)
Cc1ccc(NC(=O)Nc2ccc(F)cc2)cc1Cl	esBAF inh 68 | Ring1 derepress inactive | Fgf4 repress inactive | Bmi1 derepress inactive | A549 cytotox inactive | HepG2 cytotox SP inactive | HEK293 tox SP inactive
Cc1cccc(S(=O)(=O)N2CCCCN3[C@@H](CO)[C@@H](c4ccc(C#C[C@@H](C)O)cc4)[C@@H]3C2)c1	none (no result: Glyco luc inh, Vif imaging, PvdQ acylase, Wnt bcat act, MITF act)
COc1ccc(NC(=O)N(C)C[C@H]2Oc3ccc(NS(=O)(=O)c4cn(C)cn4)cc3C(=O)N([C@@H](C)CO)C[C@@H]2C)cc1	none (no result: Glyco luc inh, Vif imaging, PvdQ acylase, Wnt bcat act, MITF act)
COc1ccc(-c2csc(C(O)c3ccc(F)cc3)n2)cc1 (stereo not given)	esBAF inh 59.7 (no result: PvdQ acylase, MITF act) | Ring1 derepress inactive | Fgf4 repress inactive | Bmi1 derepress inactive | A549 cytotox inactive | HepG2 cytotox SP inactive | HEK293 tox SP inactive
Cc1cc(Cl)c(O)c(-n2nc3ccccc3n2)c1	esBAF inh 61 | Ring1 derepress inactive | Fgf4 repress inactive | Bmi1 derepress inactive | A549 cytotox inactive | HepG2 cytotox SP inactive | HEK293 tox SP inactive
Cc1ccc(S(=O)(=O)N(C)C[C@@H]2OCCCC[C@H](C)Oc3ccc(NC(=O)Nc4cccc5ccccc45)cc3C(=O)N([C@@H](C)CO)C[C@H]2C)cc1	none (no result: Glyco luc inh, Vif imaging, PvdQ acylase, Wnt bcat act, MITF act)
CC(=O)Oc1ccc(-c2csc(Nc3ccc(Cl)cn3)n2)cc1	esBAF inh 58.8 (no result: MITF act) | Ring1 derepress inactive | Fgf4 repress inactive | Bmi1 derepress inactive | A549 cytotox inactive | HepG2 cytotox SP inactive | HEK293 tox SP inactive
COCC(=O)Nc1ccc2c(c1)[C@H]1C[C@H](CC(=O)NC3CCCCC3)O[C@H](CO)[C@H]1O2	none (no result: Glyco luc inh, Vif imaging, PvdQ acylase, Wnt bcat act, MITF act)
COc1ccc(OCc2cc(C(=O)N(Cc3nccn3C)C(C)C)no2)c2ccccc12	esBAF inh 70 | Ring1 derepress inactive | Fgf4 repress inactive | Bmi1 derepress inactive | A549 cytotox inactive | HepG2 cytotox SP inactive | HEK293 tox SP inactive
CN(C)c1ccc(-c2csc(C(O)c3ccc(F)cc3)n2)cc1 (stereo not given)	esBAF inh 82.0 (no result: PvdQ acylase, MITF act) | Ring1 derepress inactive | Fgf4 repress inactive | Bmi1 derepress inactive | A549 cytotox inactive | HepG2 cytotox SP inactive | HEK293 tox SP inactive
